The values below come from PubChem BioAssay.

The source made the active and inactive calls. Unless noted, the rule behind the calls is not given here.

In assay [1] the test system is Wnt5a (protein binding on small-molecule microarray). The assay is described as follows: Wnt5a binders on small-molecule microarray, primary screen, biophysical, 635/667 nm fluorescence (AID 1142).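 Note: fluorescence read at 667 nm with signal to noise per printed feature.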 The note with it: 635 nm fluorescence, higher = more signal.
A short description of assay [2]: cell viability in Huh7 cells, primary screen, cytotoxicity control for HCV replication inhibitor project, CellTiter-Glo luminescence, basal, 48 h (AID 1143).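 Note: Huh7 hepatoma cells carrying a hepatitis C replication reporter with no stimulus; test concentration not given here.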 The note with it: Huh7 HCV replicon, higher = more signal, called active from +8 up or from −8 down. (In ATP-based viability assays light output follows the ATP content of the culture.)
Assay [3] is described as follows: P. aeruginosa biofilm formation inhibitors, primary screen, PAO1 strain, BacTiter-Glo luminescence, LB-PBS (AID 1144). To be noted: 12 h, higher = more signal.
Assay [4] can be described thus: CREB reporter modulators without forskolin, primary screen, cell-based, PC12, CRE-LacZ reporter, unstimulated (AID 1145). The note with it: no forskolin, luminescence, 4.5 h, higher = more signal, called active from +8 up or from −8 down.
A short description of assay [5]: CREB reporter modulators under forskolin, primary screen, cell-based, PC12, CRE-LacZ reporter, forskolin-stimulated (AID 1146).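 Note: PC12 cells with 6xCRE LacZ reporter stimulated by forskolin 10 µM; beta-galactosidase reporter signal reflecting CREB driven transcription.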 The note with it: luminescence, 4.5 h, higher = more signal, called active from +8 up or from −8 down.
Assay [6] has as its target Streptavidin (Streptomyces avidinii) (UniProt P22629). Nature of the assay: streptavidin binders on small-molecule microarray, primary screen, artefact control for SMM compound annotation, biophysical, 635/667 nm fluorescence (AID 1147).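 Note: signal reflects streptavidin binding to arrayed compounds as a control protein.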 The note with it: streptavidin binding, higher = more signal.
Assay [7] can be described thus: small-molecule binders of probe aInhba, primary screen, biochemical, small-molecule microarray, 635/667 nm fluorescence (AID 1148).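 Note: score merges 667nm spot fluorescence with signal-to-noise for antibody binding to printed compounds.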 The note with it: higher = more signal.
The target of assay [8] is Torsin-1A (Homo sapiens) (UniProt O14656). Nature of the assay: torsin A binders from cell lysate, primary screen, small-molecule microarray, wild-type, 635/667 nm (AID 1149). The note with it: COS7 hTOR1A-WT lysate, 635 nm fluorescence, higher = more signal.
The target is the same in assay [9]. The assay is described as follows: small-molecule binders of mutant TOR1A in lysate, primary screen, cell lysate, small-molecule microarray, COS7 lysate, 635/667 nm fluorescence (AID 1150).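 Note: score pools 667 nm emission and signal to noise measuring lysate protein binding.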 To be noted: COS7 hTOR1A mutant lysate, 635 nm fluorescence, higher = more signal.
The subject of assay [10] is Sonic hedgehog protein (Shh). The assay is described as follows: small-molecule binders of Shh protein, primary screen, biochemical, small-molecule microarray, 635/667 nm fluorescence (AID 1151).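 Note: Shh protein binding to compounds spotted on small-molecule microarray slides; score combines spot fluorescence intensity with signal-to-noise across triplicate slides.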 The note with it: small-molecule microarray binding, 635 nm fluorescence; higher = more signal.
A short description of assay [11]: E. coli DRC41 culture turbidity changes, primary screen, E. coli filamentation inducer project, strain DRC41, OD650, 48 h (AID 1152).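 Note: E. coli MC1000 strain DRC41 lacking acrAB efflux pump and sulA.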 The note with it: E. coli DRC41 (acrAB sulA), higher = more signal, called active from +8 up or from −8 down.
Assay [12] is described as follows: small-molecule binders of probe aLefty1, primary screen, biochemical, small-molecule microarray, 635/667 nm fluorescence (AID 1153).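 Note: score merges spot fluorescence with signal-to-noise ratio from the scanned slide images.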 To be noted: higher = more signal.
Assay [13] in a line: PSAC antagonists in infected red cells, primary screen, cell-based, P. falciparum Indochina, OD700, 1 h (AID 1154). To be noted: P. falciparum Indochina infected RBC osmotic lysis, higher = more signal, called active from +8 up or from −8 down.
The nature of assay [14]: PSAC antagonists in infected red cells, primary screen, cell-based, P. falciparum Indochina, OD700, 2 h (AID 1155).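 Note: lysis reports solute entry through the parasite surface anion channel PSAC; channel blockers reduce lysis of infected cells.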 To be noted: P. falciparum Indochina infected erythrocytes, osmotic lysis OD700; higher = more signal, called active from +8 up or from −8 down.
Assay [15] can be described thus: osmotic lysis modulators in infected erythrocytes, primary screen, PSAC antagonist project, cell-based, P. falciparum Indochina, OD700, 3 h (AID 1156). To be noted: higher = more signal, called active from +8 up or from −8 down.
Assay [16] is described as follows: PSAC antagonists in infected red cells, primary screen, cell-based, P. falciparum Indochina, OD700, 18 h (AID 1157). To be noted: P. falciparum Indochina infected erythrocytes, osmotic lysis OD700, 18 h; higher = more signal, called active from +8 up or from −8 down.
Assay [17] in a line: modulators of S6 phosphorylation in cells, primary screen, cell-based, A549, cytoblot, luminescence, serum-stimulated (AID 1158).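 Note: serum-stimulated A549 lung adenocarcinoma cells; signal is phosphorylated S6 detected by cytoblot immunostaining with HRP secondary.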 The note with it: A549 phospho-S6 cytoblot, 5 h, higher = more signal.
Assay [18] concerns the target NADPH oxidase 2 (Homo sapiens) (UniProt P04839). Nature of the assay: NOX2-dependent H2O2 signal modulators, primary screen, NOX inhibitor project, cell-based, HEK293-NOX2, PMA-stimulated, Amplex Red fluorescence (AID 1159). Note: test concentration not given here. The note with it: 45 min, higher = more signal, called active from +8 up or from −8 down.
Assay [19] addresses NADPH oxidase 4 (Homo sapiens) (UniProt Q9NPH5). Nature of the assay: NOX4-dependent H2O2 signal modulators, primary screen, NOX inhibitor project, cell-based, HEK293-NOX4, tetracycline-induced, Amplex Red fluorescence (AID 1160). To be noted: 45 min, higher = more signal, called active from +8 up or from −8 down.
Assay [20] concerns the target NADPH oxidase 5 (Homo sapiens) (UniProt Q96PH1). The assay is described as follows: NOX5-dependent H2O2 signal modulators, primary screen, NOX inhibitor project, cell-based, HEK293-NOX5, Amplex Red fluorescence (AID 1161). The note with it: HEK293-NOX5, ionomycin, 45 min, higher = more signal.

Sequence of NADPH oxidase 4 (Homo sapiens) (Q9NPH5 whole entry, looked up): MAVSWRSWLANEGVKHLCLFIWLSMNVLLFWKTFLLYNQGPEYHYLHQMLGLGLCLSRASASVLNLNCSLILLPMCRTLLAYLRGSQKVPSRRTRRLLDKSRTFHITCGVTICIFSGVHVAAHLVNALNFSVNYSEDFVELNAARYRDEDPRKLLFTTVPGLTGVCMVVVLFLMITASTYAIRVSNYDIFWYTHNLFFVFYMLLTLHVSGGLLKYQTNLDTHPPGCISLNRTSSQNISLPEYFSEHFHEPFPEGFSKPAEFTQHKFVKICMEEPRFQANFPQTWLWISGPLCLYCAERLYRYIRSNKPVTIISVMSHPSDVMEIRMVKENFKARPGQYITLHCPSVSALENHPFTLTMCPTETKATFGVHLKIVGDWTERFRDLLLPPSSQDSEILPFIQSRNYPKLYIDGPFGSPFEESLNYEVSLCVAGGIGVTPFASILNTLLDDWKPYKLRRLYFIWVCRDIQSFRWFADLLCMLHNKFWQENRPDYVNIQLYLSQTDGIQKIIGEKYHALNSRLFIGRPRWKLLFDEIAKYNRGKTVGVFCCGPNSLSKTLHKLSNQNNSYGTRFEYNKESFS
Sequence of Streptavidin (Streptomyces avidinii) (P22629 whole entry, looked up): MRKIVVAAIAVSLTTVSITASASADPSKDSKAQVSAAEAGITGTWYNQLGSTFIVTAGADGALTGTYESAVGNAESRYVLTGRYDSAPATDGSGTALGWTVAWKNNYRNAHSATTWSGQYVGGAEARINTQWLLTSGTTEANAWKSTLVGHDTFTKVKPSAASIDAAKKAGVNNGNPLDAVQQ
Sequence of NADPH oxidase 2 (Homo sapiens) (P04839 whole entry, looked up): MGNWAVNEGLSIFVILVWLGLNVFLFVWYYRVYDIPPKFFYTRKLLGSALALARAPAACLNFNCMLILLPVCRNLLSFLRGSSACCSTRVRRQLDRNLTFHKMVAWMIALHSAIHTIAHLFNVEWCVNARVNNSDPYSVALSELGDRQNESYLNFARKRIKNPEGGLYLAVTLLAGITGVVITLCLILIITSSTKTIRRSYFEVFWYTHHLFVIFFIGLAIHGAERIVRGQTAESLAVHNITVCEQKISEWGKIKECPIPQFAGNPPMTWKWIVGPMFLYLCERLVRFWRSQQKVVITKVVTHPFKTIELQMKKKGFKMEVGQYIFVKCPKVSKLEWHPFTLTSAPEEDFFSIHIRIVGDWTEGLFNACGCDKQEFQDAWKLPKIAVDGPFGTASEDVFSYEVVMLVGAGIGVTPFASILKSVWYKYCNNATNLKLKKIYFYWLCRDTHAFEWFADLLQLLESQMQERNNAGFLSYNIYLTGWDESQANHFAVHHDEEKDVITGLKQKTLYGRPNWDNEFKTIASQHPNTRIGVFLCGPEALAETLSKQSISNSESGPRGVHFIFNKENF
Sequence of NADPH oxidase 5 (Homo sapiens) (Q96PH1 whole entry, looked up): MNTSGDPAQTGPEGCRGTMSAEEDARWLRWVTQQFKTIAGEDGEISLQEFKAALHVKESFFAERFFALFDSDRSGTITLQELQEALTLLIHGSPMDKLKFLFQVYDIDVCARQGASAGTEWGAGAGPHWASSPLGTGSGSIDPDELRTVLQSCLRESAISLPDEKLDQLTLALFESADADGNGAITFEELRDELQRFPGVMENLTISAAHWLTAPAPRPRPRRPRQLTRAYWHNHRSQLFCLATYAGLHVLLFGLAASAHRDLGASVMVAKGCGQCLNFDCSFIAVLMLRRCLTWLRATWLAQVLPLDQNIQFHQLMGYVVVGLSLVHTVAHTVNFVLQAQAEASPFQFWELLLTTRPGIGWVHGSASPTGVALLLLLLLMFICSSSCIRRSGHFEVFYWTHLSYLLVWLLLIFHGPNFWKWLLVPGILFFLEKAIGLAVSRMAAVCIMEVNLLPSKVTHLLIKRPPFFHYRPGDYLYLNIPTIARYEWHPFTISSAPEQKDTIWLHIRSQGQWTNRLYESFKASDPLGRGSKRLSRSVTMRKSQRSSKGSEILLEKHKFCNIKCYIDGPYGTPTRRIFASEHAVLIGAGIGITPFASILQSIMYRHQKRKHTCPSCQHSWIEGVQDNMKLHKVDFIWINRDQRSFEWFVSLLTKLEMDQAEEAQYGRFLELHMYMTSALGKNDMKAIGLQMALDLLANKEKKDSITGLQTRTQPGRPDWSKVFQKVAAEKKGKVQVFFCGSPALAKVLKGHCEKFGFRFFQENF
Sequence of Torsin-1A (Homo sapiens) (O14656 whole entry, looked up): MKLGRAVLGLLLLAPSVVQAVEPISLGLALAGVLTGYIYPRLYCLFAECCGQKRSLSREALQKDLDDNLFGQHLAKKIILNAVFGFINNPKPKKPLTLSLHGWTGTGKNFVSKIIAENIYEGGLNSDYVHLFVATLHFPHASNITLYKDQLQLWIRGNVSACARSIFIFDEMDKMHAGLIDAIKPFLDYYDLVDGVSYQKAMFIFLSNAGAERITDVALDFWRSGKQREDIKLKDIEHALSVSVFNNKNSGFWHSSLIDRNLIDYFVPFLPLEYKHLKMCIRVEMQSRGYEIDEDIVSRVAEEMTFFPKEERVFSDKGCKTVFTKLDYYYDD

On to `C=C(/C=C\CNS(=O)(=O)c1ccc(C)cc1)[C@H](O)[C@H]1CCCN1S(=O)(=O)c1ccccc1[N+](=O)[O-]`, for which the composite z-score in [1] is 0.0313; in assay [6], -0.0435; in assay [7], -0.0986; with Torsin-1A (Homo sapiens) [8], 0.345; in the assay with Torsin-1A (Homo sapiens) [9], -0.0414; in [10], 0.17. The same compound registered a composite z-score in [12] of -0.0366. For the same compound, the z-score in assay [2] was -4.19 (inactive); in [3], 0.227 (inactive); in [4] it was 13 (active); in assay [5], 0.121 (inactive); in [11], -0.473 (inactive); in [13], 12.1 (active). Besides, the z-score in assay [14] was 2.16 (inactive); in [15], 1.03 (inactive); in assay [16], 0.77 (inactive); in [17], -0.208; in [18] it was -0.264 (inactive); in assay [19], -2.04 (inactive). The z-score in assay [20] was -1.77.

Take `CCCCN1CC=CC23O[C@@H]4/C=C\CCCOC(=O)C4[C@H]2C(=O)N(CCCCCCO)[C@@H]3C1=O` (stereo not given in full): the composite z-score in assay [1] was -0.525; in assay [6], -0.654; in assay [7], -0.154; with Torsin-1A (Homo sapiens) [8] it was -1.63; with Torsin-1A (Homo sapiens) [9] it was -1.49; in assay [10] it was 0.145. In assay [12], the composite z-score was 0.0927. Besides, the z-score is 0.121 (inactive) in [2]; -1.2 (inactive) in assay [3]; 0.475 (inactive) in assay [4]; -0.34 (inactive) in [5]; 2.36 (inactive) in assay [11]; 1.81 (inactive) in assay [13]. The z-score in assay [14] is -0.88 (inactive); in [15], -0.75 (inactive); in assay [16], -0.945 (inactive); in assay [17], 3.08; in assay [18], 0.873 (inactive); in [19], 0.0146 (inactive). Also, in assay [20], the z-score amounted to 1.84.

With `COc1ccc(C(=O)Nc2ccc(CN3C(=O)[C@@]4(O[C@@H](CC(=O)N(CCO)Cc5ccccc5)[C@H]([Si](C)(C)c5ccc(OC)cc5)[C@H]4C)c4ccccc43)cc2)cc1`, the composite z-score in assay [1] is 0.353; in assay [6], 0.675; in [7], -0.179; with Torsin-1A (Homo sapiens) [8], 0.438; in the assay with Torsin-1A (Homo sapiens) [9] it was -0.0394; in assay [10], 1.59. The compound further came in with a composite z-score in [12] of -0.115. Moreover, the z-score in assay [2] was -5.7 (inactive); in [3], -0.376 (inactive); in assay [4], -0.533 (inactive); in assay [5], -0.0361 (inactive); in assay [11] it was 1.73 (inactive); in assay [13], 16.6 (active). Moreover, the z-score in assay [14] was 2.82 (inactive); in [15] it was 0.467 (inactive); in assay [16], -0.236 (inactive); in [17], 1.21; in assay [18] it was 1.06 (inactive); in [19], 1.39 (inactive). The z-score in [20] was 2.59.

Turning to `COC(=O)C(CC#Cc1ccc2c(c1)[C@]1(C(=O)N2)[C@H](C(=O)N2CCCCCCC2)[C@H]2C(=O)O[C@H](c3ccccc3)[C@H](c3ccccc3)N2[C@@H]1c1ccc(OCCO)cc1)C(=O)OC`, the composite z-score in assay [1] was found to be 2.02; in [6], 4.12; in assay [7] it was 1.97; with Torsin-1A (Homo sapiens) [8] it was 3.57; with Torsin-1A (Homo sapiens) [9] it was 3.65; in assay [10], 2.05. Further, in [12], the composite z-score came out at 3.14. Besides, the z-score in [2] was -0.873 (inactive); in assay [3], 1.02 (inactive); in assay [4], -0.581 (inactive); in assay [5], -0.546 (inactive); in assay [11] it was -0.215 (inactive); in assay [13] it was 13.7 (active). Further, the z-score in [14] was 2.51 (inactive); in assay [15], -5.71 (inactive); in [16], 0.588 (inactive); in [17], -0.779; in assay [18], 0.985 (inactive); in assay [19], 0.827 (inactive). Moreover, in [20], the z-score came to 1.6.

Take `CCCCCN1CC=CC23O[C@@H]4/C=C\CCCOC(=O)C4[C@H]2C(=O)N(CCCCCO)[C@@H]3C1=O` (stereo not given in full): the composite z-score in assay [1] is -0.827; in assay [6] it was -0.878; in assay [7], -0.128; in the assay with Torsin-1A (Homo sapiens) [8], -2.11; with Torsin-1A (Homo sapiens) [9] it was -1.09; in [10] it was -0.0251. This compound gave a composite z-score in [12] of -0.255. The z-score in [2] is -0.347 (inactive); in assay [3], -0.678 (inactive); in [4], -1.03 (inactive); in assay [5] it was 0.0118 (inactive); in [11] it was 1.83 (inactive); in assay [13], 0.46 (inactive). The z-score in assay [14] is -0.618 (inactive); in assay [15] it was -1.29 (inactive); in [16], -1.27 (inactive); in [17], -0.0754; in [18] it was 0.834 (inactive); in [19] it was 0.0699 (inactive). Further, the z-score in [20] amounted to 1.41.

For the compound `CCOC(=O)C[C@H]1[C@H](OC(=O)c2ccc(-c3ccccc3)cc2)[C@@H](NC(=O)C2CCCCC2)c2cc(OCCCO)ccc2N1C(=O)Cc1ccc(OC)cc1`, the composite z-score is -0.12 in [1]; 0.226 in assay [6]; -0.0259 in assay [7]; 0.061 with Torsin-1A (Homo sapiens) [8]; 0.391 with Torsin-1A (Homo sapiens) [9]; 0.106 in [10]. Further, in [12], the composite z-score was 0.0315. Further, the z-score was -0.137 (inactive) in assay [2]; -0.105 (inactive) in assay [3]; -0.155 (inactive) in [4]; -0.185 (inactive) in [5]; -0.815 (inactive) in assay [11]; 2.23 (inactive) in assay [13]. For the same compound, the z-score in [14] was 0.166 (inactive); in assay [15], -0.816 (inactive); in assay [16], 0.0141 (inactive); in assay [17], 0.571; in [18] it was -0.289 (inactive); in [19], 1.21 (inactive). In assay [20], the z-score came to 0.732.

For `CCOC(=O)C1=CCC(c2ccncc2)N(S(=O)(=O)c2ccc(C)cc2)C1` (stereo not given), the composite z-score in [1] is 0.637; in [6], 3.08; in assay [7], 0.121; with Torsin-1A (Homo sapiens) [8] it was 0.344; with Torsin-1A (Homo sapiens) [9], 1.12; in assay [10], 0.245. For the same compound, the composite z-score in [12] was 0.13. Moreover, the z-score was -4.28 (inactive) in assay [2]; -0.83 (inactive) in [3]; 0.546 (inactive) in assay [4]; 0.882 (inactive) in assay [5]; 0.149 (inactive) in [11]; 4.24 (inactive) in assay [13]. Further, the z-score in [14] was 1.29 (inactive); in assay [15], 0.488 (inactive); in assay [16], 0.953 (inactive); in [17], -0.0707; in assay [18] it was 0.168 (inactive); in assay [19], 0.432 (inactive). In [20], this compound showed a z-score of 0.0402.

As to `COCCCNC(=O)[C@@]1(CCC(=O)OC(C)(C)C)N=C(c2ccc(OCCCO)cc2)O[C@H]1c1ccccc1`, the composite z-score in [1] was 0.581; in assay [6], 0.471; in assay [7] it was 0.113; with Torsin-1A (Homo sapiens) [8] it was 0.725; with Torsin-1A (Homo sapiens) [9], 1.12; in assay [10], -0.119. This compound also gave a composite z-score in [12] of 0.0949. The z-score was 0.0272 (inactive) in assay [2]; -0.029 (inactive) in [3]; -1.29 (inactive) in [4]; -0.391 (inactive) in assay [5]; 1.41 (inactive) in [11]; 12.9 (active) in [13]. Further, the z-score was 1.15 (inactive) in [14]; 0.384 (inactive) in assay [15]; 0.566 (inactive) in [16]; -0.422 in assay [17]; -0.865 (inactive) in assay [18]; 0.388 (inactive) in [19]. Also, the z-score in assay [20] is 0.188.
